Source: PubChem BioAssay (Tox21)
Records with an inconclusive call do not appear. Entries that show only a call come without a potency. The source made the active and inactive calls. Calls follow the shape of the dose curve; as a rule, active = well fitted inhibition curve with a large enough effect in the repeat runs; inconclusive = weak or mixed curves; inactive = no such curve, though single readings can be large or run the other way.

Molecular target: Cytochrome P450 3A4 (Homo sapiens) (UniProt P08684)
Sequence (P08684 whole entry, looked up): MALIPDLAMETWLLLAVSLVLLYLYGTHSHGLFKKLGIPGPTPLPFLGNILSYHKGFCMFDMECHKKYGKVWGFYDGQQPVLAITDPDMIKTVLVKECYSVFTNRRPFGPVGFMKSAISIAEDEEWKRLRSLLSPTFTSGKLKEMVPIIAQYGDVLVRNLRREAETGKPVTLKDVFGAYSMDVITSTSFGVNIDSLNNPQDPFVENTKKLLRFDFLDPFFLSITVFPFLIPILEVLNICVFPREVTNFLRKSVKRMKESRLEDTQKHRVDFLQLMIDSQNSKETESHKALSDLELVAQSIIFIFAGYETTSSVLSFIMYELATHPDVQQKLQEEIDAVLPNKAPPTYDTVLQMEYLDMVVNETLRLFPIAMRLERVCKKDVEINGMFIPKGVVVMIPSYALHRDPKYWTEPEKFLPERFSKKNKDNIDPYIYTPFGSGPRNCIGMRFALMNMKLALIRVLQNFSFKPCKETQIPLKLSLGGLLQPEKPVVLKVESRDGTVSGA
Test: Cytochrome P450 Family 3 Subfamily A Member 4 (CYP3A4) small molecule antagonists: luciferase reporter qHTS assay (AID 1671201); also: nearly all actives have a fitted effect of over 50% in size
Conditions: P450-Glo CYP3A4 enzyme, luciferin luminescence, 1 h; series mostly up to 115 µM
How it was run: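 Luminescent readout (RLU) proportional to CYP3A4 activity, from luciferin generated off a proluciferin substrate. Enzyme–substrate mix plus compound 10 min at room temp, NADPH regeneration 1 h, detection reagent 20 min.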
Potency is read from the fitted curve at half-maximal effect.

Structure (SMILES) | Potency
O=C(N[C@H]1N=C(c2ccccc2F)c2cccc3c2N(CC3)C1=O)c1cc2ccccc2[nH]1 | inactive
Brc1cccc(-c2ccccc2)c1 | inactive
N#CC(C#N)=NNc1cccc(Cl)c1 | 11.2 µM (active)
c1ccc2c(c1)cc1ccc3cccc4ccc2c1c34 | inactive
ClC1(Cl)C2(Cl)C3(Cl)C4(Cl)C(Cl)(Cl)C5(Cl)C3(Cl)C1(Cl)C5(Cl)C24Cl (centres undefined) | inactive
C[N+]1(C)[C@@H]2CC[C@H]1CC(OC(=O)C(CO)c1ccccc1)C2 (some centres undefined) | inactive
CCCCCON=O | inactive
C=CC(=O)[O][Sn]([CH2]CCC)([CH2]CCC)[CH2]CCC | 25.2 µM (active)
CC[N+]1(CC)CCC(OC(=O)C(O)(c2ccccc2)c2ccccc2)C1 (centres undefined) | inactive
COP(=S)(NC(C)C)Oc1ccc(C)cc1[N+](=O)[O-] (centres undefined) | 0.633 µM (active)
Cc1ccc(C)c2ccccc12 | inactive
O=[N+]([O-])c1ccc(CCl)cc1 | inactive
c1ccc(Nc2ccc(Nc3ccccc3)cc2)cc1 | 39.8 µM (active)
O=c1c2ccccc2c(=O)c2c1cc(Cl)c1[nH]c3c([nH]c12)c(Cl)cc1c(=O)c2ccccc2c(=O)c13 | inactive
CC(C)N(C(=O)CCl)c1ccccc1 | inactive
NC1CCC(CC2CCC(N)CC2)CC1 (centres undefined) | 11.1 µM (active)
CN1C(=O)[C@@H](NC(=O)c2cc3ccccc3[nH]2)N=C(c2ccccc2)c2ccccc21 | inactive
CCNc1nc(NC(C)C(C)C)nc(SC)n1 (centres undefined) | inactive
[O]=[Cr](=[O])([OH])[O][Cr](=[O])(=[O])[OH] | inactive
